# Experimental data: the supplement of paper PMC6522484
# ± gives the standard deviation of the averaged measurements.
# Key:
# DLD1 [1] = assay: cell viability (CellTiter-Glo) relative to plate median (fraction of plate median); higher = more viable cells; details: 5 µM; treatment time 24 h; reporter: 7TFP
# How it was run: (§1)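 Each entry is a luminescence signal normalised to the plate median, averaged over independent replicates. The replicate count was two, and the cells were colorectal cancer lines with stable lentiviral TCF/Wnt firefly luciferase reporters exposed to library compounds at a final 5 µM for 24 h. Firefly luciferase and CellTiterGlo were measured on parallel plates.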
# HCT116 = assay: as above; details: 5 µM; treatment time 24 h; reporter: TCF4/Wnt
# How it was run: as §1
# SW480 [2] = assay: as above; details: 5 µM; treatment time 24 h; reporter: 7TFP
# How it was run: as §1
# DLD1 [3] = assay: TCF/Wnt firefly luciferase reporter signal relative to plate median (fraction of plate median); higher = higher Wnt reporter signal; details: 5 µM; treatment time 24 h; reporter: 7TFP
# How it was run: as §1
# SW480 [4] = assay: as above; details: 5 µM; treatment time 24 h; reporter: 7TFP
# How it was run: as §1
smiles,measurement,setting,value
CO/N=C(\C(=O)N[C@@H]1C(=O)N2C(C(=O)O)=C(COC(C)=O)CS[C@H]12)c1csc(N)n1,cell viability,DLD1 [1],1.03 ± 0.035
same,cell viability,HCT116,1.07
same,cell viability,SW480 [2],0.969 ± 0.031
same,TCF/Wnt firefly luciferase reporter signal,DLD1 [3],1.01 ± 0.11
same,TCF/Wnt firefly luciferase reporter signal,SW480 [4],0.856 ± 0.074
COc1ccc(CCN(C)CCCC(C#N)(c2ccc(OC)c(OC)c2)C(C)C)cc1OC (stereo not given),cell viability,DLD1 [1],1.04 ± 0.12
same,cell viability,HCT116,0.971 ± 0.07
same,cell viability,SW480 [2],1.02 ± 0.014
same,TCF/Wnt firefly luciferase reporter signal,DLD1 [3],1.01 ± 0.12
same,TCF/Wnt firefly luciferase reporter signal,SW480 [4],1.03 ± 0.11
O=C(O)c1cc(=O)c2c(OCC(O)COc3cccc4oc(C(=O)O)cc(=O)c34)cccc2o1,cell viability,DLD1 [1],1.04 ± 0.06
same,cell viability,HCT116,0.9275 ± 0.0021
same,cell viability,SW480 [2],1.09 ± 0.13
same,TCF/Wnt firefly luciferase reporter signal,DLD1 [3],0.902 ± 0.036
same,TCF/Wnt firefly luciferase reporter signal,SW480 [4],1.01 ± 0.081
C[C@@H]1OC(=O)C2=C1O[C@@H]1[C@@H](O)[C@]3(O)CCCC[C@H]3[C@](C)(C2=O)[C@@H]1C [Dihydrotetrodecamycin],cell viability,DLD1 [1],1.08 ± 0.057
same,cell viability,HCT116,1.05 ± 0.071
same,cell viability,SW480 [2],1.065 ± 0.0071
same,TCF/Wnt firefly luciferase reporter signal,DLD1 [3],1.08 ± 0.15
same,TCF/Wnt firefly luciferase reporter signal,SW480 [4],1.04 ± 0.069
CCCCc1nc(Cl)c(CO)n1Cc1ccc(-c2ccccc2-c2nnn[nH]2)cc1,cell viability,DLD1 [1],0.909 ± 0.09
same,cell viability,HCT116,0.921 ± 0.052
same,cell viability,SW480 [2],1.02 ± 0.045
same,TCF/Wnt firefly luciferase reporter signal,DLD1 [3],1.08 ± 0.25
same,TCF/Wnt firefly luciferase reporter signal,SW480 [4],0.715 ± 0.37
N=C(N)NS(=O)(=O)c1ccc(N)cc1,cell viability,DLD1 [1],0.943 ± 0.044
same,cell viability,HCT116,0.892 ± 0.057
same,cell viability,SW480 [2],0.981 ± 0.027
same,TCF/Wnt firefly luciferase reporter signal,DLD1 [3],0.962 ± 0.033
same,TCF/Wnt firefly luciferase reporter signal,SW480 [4],0.986 ± 0.048
N=C(N)NCCCCNC(=N)N,cell viability,DLD1 [1],0.922 ± 0.0085
same,cell viability,HCT116,0.978 ± 0.1
same,cell viability,SW480 [2],0.965 ± 0.017
same,TCF/Wnt firefly luciferase reporter signal,DLD1 [3],0.994 ± 0.14
same,TCF/Wnt firefly luciferase reporter signal,SW480 [4],1.04 ± 0.067
CC(=O)O[C@H]1C[C@@H](OC(C)=O)C(C)(C)C2C[C@@H](O)[C@]3(C)C(CC[C@@]4(C)[C@H](c5ccoc5)OC(=O)[C@H]5O[C@]543)[C@]21C (stereo not given in full),cell viability,DLD1 [1],1.04 ± 0.042
same,cell viability,HCT116,1.06 ± 0.014
same,cell viability,SW480 [2],1.01 ± 0.073
same,TCF/Wnt firefly luciferase reporter signal,DLD1 [3],0.977 ± 0.033
same,TCF/Wnt firefly luciferase reporter signal,SW480 [4],1.02 ± 0.061
CC(C)CCC[C@@H](C)[C@H]1CC[C@H]2[C@@H]3CC=C4C[C@@H](O)CC[C@]4(C)[C@H]3CC[C@]12C,cell viability,DLD1 [1],1.03 ± 0.067
same,cell viability,HCT116,1 ± 0.11
same,cell viability,SW480 [2],1.015 ± 0.0071
same,TCF/Wnt firefly luciferase reporter signal,DLD1 [3],1.05 ± 0.081
same,TCF/Wnt firefly luciferase reporter signal,SW480 [4],1.04 ± 0.042
CC1=C(/C=C/C(C)=C/C=C/C(C)=C/C=C/C=C(C)/C=C/C=C(C)/C=C/C(=O)[C@]2(C)C[C@@H](O)CC2(C)C)C(C)(C)C[C@H](O)C1,cell viability,DLD1 [1],0.98 ± 0.057
same,cell viability,HCT116,0.966 ± 0.1
same,cell viability,SW480 [2],0.997 ± 0.033
same,TCF/Wnt firefly luciferase reporter signal,DLD1 [3],0.947 ± 0.058
same,TCF/Wnt firefly luciferase reporter signal,SW480 [4],1 ± 0.051
C=C1C2CCC3(C)C(c4ccoc4)OC(=O)CC13OC1CC(=O)C(C)(C)C(CC(=O)OC)C12C (stereo not given),cell viability,DLD1 [1],0.97 ± 0.012
same,cell viability,HCT116,0.934 ± 0.0099
same,cell viability,SW480 [2],0.925 ± 0.044
same,TCF/Wnt firefly luciferase reporter signal,DLD1 [3],1.04 ± 0.12
same,TCF/Wnt firefly luciferase reporter signal,SW480 [4],1.09 ± 0.13
